Experimental data taken from the supplement of paper PMC11732987, “Enantioselective OTUD7B fragment discovery through chemoproteomics screening and high-throughput optimisation” (Communications Chemistry, 2025).

What was measured:
Experiment in all cases: log2 ratio of Biotin-Ahx-Ub-VS probe labelling (fragment/DMSO); higher = less target engagement (more negative = stronger competition), active = hit call of the paper (q ≤ 0.05, log2 ratio ≤ -1)
Details in all cases: compound concentration: 200 uM; treatment time: 3 h
USP9X = USP9X (UniProt Q93008)
Outline: (§1)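 Using Biotin-Ahx-Ub-VS at 0.5 µM final for 1 h, DUBs were labelled in HEK293T lysate (495 µg per sample) that had first been treated in triplicate with fragment at 200 µM or vehicle for 3 h. NeutrAvidin enrichment, LysC and trypsin digestion and diaPASEF LC-MS/MS followed. Spectronaut label-free quantities were global-median-normalised. Values are average log2 fragment/vehicle ratios by unpaired t-test, using proteins with ≥2 unique peptides.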

UniProt O00487 = target: UniProt O00487
Outline: as §1

UniProt O00507 = target: UniProt O00507
Outline: as §1

UniProt P51784 = target: UniProt P51784
Outline: as §1

UniProt Q5T2D3 = target: T1, UniProt Q5T2D3
T1 sequence (whole entry): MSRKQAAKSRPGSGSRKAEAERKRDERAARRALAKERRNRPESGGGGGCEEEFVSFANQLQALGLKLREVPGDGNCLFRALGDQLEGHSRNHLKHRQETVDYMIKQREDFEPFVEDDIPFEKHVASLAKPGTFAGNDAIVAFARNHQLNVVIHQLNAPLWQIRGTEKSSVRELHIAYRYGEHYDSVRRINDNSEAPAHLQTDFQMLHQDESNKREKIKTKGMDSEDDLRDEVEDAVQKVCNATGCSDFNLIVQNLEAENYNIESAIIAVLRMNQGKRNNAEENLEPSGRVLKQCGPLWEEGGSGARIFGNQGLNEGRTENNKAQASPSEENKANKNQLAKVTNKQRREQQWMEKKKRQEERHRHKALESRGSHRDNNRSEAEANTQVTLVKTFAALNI
Outline: as §1

UniProt Q8TE49 = target: T2, UniProt Q8TE49
T2 sequence (whole entry): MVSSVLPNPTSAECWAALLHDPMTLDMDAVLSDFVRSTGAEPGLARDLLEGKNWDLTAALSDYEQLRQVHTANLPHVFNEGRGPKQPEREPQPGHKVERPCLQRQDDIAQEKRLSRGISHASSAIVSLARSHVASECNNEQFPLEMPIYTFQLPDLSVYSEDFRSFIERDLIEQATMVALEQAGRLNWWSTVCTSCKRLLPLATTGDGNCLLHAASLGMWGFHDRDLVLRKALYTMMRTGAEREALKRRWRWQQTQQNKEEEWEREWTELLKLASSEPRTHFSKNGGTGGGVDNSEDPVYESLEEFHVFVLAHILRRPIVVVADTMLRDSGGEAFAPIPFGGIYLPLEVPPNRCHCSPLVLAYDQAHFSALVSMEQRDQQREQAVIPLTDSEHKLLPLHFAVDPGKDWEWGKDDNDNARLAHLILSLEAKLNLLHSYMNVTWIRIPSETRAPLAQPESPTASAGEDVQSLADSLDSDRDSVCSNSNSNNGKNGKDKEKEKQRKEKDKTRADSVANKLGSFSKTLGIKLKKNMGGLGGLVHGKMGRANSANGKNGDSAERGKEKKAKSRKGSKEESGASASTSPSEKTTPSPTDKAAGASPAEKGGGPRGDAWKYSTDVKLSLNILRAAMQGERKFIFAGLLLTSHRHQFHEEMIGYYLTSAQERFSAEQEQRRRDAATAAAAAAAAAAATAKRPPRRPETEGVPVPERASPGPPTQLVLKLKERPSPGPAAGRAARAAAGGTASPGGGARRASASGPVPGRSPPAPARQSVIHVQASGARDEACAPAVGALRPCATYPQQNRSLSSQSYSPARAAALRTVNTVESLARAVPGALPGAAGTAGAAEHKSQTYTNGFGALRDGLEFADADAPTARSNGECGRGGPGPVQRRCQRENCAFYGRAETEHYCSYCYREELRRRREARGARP
Outline: as §1

UniProt Q9P2H5 = target: T3, UniProt Q9P2H5
T3 sequence (whole entry): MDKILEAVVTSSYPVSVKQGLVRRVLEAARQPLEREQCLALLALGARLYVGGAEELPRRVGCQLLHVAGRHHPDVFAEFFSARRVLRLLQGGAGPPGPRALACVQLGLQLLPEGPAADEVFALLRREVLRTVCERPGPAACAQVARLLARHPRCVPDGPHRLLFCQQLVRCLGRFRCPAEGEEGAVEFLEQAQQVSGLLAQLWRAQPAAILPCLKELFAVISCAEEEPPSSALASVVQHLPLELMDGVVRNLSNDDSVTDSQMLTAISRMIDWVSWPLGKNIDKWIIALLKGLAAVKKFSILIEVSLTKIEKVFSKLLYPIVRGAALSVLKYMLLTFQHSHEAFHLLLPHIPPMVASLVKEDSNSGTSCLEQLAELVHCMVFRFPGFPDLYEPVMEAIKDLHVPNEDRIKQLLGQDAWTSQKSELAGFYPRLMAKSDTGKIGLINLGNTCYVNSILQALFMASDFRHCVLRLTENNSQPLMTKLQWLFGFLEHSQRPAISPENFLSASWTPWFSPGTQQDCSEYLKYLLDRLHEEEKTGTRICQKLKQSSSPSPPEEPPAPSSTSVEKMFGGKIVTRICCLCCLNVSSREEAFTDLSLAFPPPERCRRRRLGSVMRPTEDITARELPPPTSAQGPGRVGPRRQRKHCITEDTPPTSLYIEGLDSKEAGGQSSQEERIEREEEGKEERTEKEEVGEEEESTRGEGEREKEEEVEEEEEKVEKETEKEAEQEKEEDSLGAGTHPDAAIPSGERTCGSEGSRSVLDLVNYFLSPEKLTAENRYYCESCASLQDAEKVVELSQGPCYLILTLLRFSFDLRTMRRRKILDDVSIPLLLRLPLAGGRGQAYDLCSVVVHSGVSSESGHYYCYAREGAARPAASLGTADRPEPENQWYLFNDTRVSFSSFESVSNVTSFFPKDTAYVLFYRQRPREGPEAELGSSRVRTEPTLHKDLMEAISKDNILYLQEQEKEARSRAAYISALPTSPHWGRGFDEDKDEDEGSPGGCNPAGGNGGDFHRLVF
Outline: as §1

UniProt Q9UGI0 = target: T4, UniProt Q9UGI0
T4 sequence (whole entry): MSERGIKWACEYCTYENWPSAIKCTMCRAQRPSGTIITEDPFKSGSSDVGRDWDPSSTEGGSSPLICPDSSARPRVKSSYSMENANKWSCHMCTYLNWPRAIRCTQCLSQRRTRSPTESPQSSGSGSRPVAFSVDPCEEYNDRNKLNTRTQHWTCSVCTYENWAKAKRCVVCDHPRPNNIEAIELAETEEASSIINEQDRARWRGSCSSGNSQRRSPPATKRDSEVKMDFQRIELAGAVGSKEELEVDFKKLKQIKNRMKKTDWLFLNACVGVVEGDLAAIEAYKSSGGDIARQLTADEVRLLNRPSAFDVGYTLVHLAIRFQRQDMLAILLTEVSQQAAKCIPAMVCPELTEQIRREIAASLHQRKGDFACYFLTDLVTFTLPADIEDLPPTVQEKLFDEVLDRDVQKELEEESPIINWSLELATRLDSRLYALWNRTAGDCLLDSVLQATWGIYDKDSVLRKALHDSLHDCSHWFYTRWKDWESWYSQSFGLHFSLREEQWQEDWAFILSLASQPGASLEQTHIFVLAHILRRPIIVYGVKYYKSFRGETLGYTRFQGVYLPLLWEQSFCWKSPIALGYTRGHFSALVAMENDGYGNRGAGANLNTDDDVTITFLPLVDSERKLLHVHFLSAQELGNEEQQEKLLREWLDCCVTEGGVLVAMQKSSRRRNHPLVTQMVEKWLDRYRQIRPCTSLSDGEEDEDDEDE
Outline: as §1

YOD1 = target: T5, YOD1 (UniProt Q5VVQ6)
T5 sequence (whole entry): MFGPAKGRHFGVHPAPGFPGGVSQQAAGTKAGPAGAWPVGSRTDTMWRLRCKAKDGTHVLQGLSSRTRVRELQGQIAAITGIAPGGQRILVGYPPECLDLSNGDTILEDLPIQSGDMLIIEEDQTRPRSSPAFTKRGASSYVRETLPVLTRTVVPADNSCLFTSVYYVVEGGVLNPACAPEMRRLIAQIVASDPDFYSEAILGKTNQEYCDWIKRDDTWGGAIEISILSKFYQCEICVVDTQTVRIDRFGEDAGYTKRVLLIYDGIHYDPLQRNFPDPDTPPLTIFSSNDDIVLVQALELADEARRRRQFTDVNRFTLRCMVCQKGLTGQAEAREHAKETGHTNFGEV
Outline: as §1

Measured: log2 ratio of Biotin-Ahx-Ub-VS probe labelling

Sequence of UniProt O00487 (O00487 whole entry): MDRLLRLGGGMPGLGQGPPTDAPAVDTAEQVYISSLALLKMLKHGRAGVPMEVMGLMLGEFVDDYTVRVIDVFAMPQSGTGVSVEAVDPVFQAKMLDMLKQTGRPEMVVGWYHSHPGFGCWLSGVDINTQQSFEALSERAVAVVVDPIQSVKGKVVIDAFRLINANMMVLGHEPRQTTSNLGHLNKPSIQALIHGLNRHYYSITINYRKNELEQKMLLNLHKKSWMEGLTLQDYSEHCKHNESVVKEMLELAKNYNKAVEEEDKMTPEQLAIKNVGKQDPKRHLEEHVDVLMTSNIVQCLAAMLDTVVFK
Sequence of UniProt P51784 (P51784 whole entry): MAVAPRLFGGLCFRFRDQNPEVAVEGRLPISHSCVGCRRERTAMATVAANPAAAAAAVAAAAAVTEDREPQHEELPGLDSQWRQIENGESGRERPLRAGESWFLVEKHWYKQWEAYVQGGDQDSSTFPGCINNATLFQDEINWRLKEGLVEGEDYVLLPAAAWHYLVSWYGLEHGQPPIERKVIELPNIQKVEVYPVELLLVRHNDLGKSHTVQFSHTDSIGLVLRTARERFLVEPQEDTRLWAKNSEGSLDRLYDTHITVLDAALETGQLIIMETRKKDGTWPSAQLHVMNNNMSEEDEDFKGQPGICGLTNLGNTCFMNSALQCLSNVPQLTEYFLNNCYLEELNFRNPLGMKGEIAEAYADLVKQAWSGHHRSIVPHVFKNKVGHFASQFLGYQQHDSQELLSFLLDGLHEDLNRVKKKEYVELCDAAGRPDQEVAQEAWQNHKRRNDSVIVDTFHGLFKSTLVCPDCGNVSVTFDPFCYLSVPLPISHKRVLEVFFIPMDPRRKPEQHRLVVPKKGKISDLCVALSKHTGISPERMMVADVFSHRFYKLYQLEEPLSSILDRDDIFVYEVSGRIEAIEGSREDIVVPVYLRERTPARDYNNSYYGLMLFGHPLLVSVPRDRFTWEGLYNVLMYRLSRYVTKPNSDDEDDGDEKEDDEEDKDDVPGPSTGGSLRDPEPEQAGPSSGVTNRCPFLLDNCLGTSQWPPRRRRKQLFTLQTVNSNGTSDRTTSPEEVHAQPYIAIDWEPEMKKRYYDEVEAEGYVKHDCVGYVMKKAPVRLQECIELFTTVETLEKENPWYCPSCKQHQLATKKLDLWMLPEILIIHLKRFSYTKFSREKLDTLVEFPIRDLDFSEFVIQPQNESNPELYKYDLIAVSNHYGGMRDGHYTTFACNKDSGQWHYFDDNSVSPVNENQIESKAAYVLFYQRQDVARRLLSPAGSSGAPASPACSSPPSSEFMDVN
Sequence of USP9X (Q93008 whole entry, the tested form may be a part): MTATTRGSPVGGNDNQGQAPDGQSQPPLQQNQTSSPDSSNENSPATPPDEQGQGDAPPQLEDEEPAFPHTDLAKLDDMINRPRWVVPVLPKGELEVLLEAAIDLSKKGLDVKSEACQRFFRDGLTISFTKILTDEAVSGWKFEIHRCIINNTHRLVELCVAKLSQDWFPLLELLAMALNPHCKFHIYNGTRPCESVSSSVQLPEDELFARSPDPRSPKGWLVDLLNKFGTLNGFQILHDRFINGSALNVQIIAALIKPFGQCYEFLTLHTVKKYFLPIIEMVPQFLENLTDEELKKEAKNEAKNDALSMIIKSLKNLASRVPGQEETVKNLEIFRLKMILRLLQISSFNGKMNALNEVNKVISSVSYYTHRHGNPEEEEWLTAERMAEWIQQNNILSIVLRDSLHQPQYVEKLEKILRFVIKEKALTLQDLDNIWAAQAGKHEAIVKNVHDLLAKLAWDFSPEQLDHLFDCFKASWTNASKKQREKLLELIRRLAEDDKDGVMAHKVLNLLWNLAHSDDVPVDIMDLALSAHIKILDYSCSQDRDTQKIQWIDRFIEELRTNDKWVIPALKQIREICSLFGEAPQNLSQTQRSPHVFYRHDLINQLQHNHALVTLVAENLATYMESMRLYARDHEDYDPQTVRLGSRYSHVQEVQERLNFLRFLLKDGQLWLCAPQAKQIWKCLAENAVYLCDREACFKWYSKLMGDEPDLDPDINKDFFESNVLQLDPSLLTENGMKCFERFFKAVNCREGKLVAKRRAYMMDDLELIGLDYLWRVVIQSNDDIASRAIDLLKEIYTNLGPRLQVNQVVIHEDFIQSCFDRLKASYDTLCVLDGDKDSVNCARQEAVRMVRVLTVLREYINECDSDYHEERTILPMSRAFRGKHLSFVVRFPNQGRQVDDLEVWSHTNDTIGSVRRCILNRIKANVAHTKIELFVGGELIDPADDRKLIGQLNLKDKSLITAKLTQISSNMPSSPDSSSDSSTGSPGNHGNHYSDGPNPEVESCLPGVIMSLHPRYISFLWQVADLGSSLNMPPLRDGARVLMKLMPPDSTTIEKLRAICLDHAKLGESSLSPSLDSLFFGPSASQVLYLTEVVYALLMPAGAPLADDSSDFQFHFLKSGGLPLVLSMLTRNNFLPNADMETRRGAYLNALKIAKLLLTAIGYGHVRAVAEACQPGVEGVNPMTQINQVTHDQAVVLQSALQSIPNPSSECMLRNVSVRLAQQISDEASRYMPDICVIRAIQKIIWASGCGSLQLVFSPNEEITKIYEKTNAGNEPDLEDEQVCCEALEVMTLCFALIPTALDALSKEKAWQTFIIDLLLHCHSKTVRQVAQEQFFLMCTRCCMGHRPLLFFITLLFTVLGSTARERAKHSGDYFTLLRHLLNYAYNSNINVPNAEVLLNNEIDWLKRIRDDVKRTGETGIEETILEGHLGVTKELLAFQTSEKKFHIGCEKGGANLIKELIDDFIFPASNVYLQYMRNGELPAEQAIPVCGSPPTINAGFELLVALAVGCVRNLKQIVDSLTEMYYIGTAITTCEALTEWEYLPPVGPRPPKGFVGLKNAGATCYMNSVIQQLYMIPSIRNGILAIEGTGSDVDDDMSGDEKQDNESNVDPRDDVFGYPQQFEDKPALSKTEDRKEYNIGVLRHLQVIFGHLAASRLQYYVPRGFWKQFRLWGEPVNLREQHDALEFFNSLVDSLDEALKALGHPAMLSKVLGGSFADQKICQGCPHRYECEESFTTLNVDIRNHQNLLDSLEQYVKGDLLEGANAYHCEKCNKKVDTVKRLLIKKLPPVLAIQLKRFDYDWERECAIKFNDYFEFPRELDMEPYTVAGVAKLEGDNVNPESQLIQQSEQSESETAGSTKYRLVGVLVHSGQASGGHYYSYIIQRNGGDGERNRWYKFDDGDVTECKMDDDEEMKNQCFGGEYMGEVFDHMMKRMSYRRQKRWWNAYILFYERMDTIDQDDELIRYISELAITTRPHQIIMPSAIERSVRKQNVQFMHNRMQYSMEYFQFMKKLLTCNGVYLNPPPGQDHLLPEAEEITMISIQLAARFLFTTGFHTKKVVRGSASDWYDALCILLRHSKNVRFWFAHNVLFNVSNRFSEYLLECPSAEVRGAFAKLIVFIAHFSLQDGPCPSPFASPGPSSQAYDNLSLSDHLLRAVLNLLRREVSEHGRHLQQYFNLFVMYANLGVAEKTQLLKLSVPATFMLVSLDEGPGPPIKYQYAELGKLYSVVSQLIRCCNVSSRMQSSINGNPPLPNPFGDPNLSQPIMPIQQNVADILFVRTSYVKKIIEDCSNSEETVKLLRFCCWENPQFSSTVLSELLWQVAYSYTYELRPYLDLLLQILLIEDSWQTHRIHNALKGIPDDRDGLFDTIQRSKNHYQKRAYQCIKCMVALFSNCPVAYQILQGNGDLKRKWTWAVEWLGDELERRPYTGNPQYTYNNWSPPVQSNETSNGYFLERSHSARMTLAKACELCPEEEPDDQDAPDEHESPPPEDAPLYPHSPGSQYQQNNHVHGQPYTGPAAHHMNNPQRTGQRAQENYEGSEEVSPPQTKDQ

CC(O)CC1CCN(C(=O)CCl)CC1 (centres undefined)
inactive: USP9X -0.195 | UniProt O00487 -0.189 | UniProt O00507 0.0435 | UniProt P51784 -0.0578 | UniProt Q5T2D3 -0.0758 | UniProt Q8TE49 -0.714 | UniProt Q9P2H5 0.0392 | UniProt Q9UGI0 0.164 | YOD1 -0.124
